Compounds with a hit are over-represented: about 0.95% of the library has one in this group of screens.
LmPK inh = qHTS Assay for Inhibitors of Leishmania Mexicana Pyruvate Kinase (LmPK) | Q27686 | purified LmPK, Kinase-Glo ATP luminescence, 1 h | Potency, µM (titrated, usually from 57.5 µM), actives largely listed as inhibitors | 0.37% of 290,000 active
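Purified LmPK (0.1 nM) with 0.5 mM PEP and 0.1 mM ADP in imidazole buffer pH 7.2 with MgCl2/KCl, 1 h at room temperature. ATP formed was read by luciferase luminescence and normalized to no-enzyme and uninhibited controls.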
TbPYK inhibitor = qHTS of Trypanosoma Brucei Inhibitors; TbPYK enzyme, Kinase-Glo Plus ATP luminescence, 45 min; Potency, µM (series often up to 76.8 µM), hits mostly inhibitors; 0.12% of 410,000 active; AID 624173, 2012; further: nearly all actives have a fitted effect of over 50% in size
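In this concentration-response screen, enzyme-free wells defined baseline while DMSO plates tracked drift. Each reaction combined TbPYK, substrate, compound and 130 uM ADP for 45 min at room temperature. Kinase-Glo Plus luminescence gave the signal.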
Giardia FBPA inh = qHTS Assay for Inhibitors of Fructose-1,6-bisphosphate Aldolase from Giardia Lamblia; A8B2U2; purified Giardia FBPA; Potency, µM (doses to about 59.6 µM), usual class: inhibitors; 0.71% of 290,000 active; further: nearly all actives have a fitted effect of over 55% in size
Target sequence (A8B2U2 whole entry, looked up): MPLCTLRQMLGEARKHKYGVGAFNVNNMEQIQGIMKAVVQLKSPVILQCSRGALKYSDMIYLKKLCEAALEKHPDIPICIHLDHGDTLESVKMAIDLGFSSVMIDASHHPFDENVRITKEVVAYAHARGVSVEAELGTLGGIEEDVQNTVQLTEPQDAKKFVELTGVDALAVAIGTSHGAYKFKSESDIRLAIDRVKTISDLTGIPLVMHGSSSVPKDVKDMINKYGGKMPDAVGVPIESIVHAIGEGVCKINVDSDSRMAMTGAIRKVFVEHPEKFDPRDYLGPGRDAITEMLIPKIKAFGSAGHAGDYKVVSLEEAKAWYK
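Giardia FBPA (40 nM reagent) was preincubated 10 min at RT with compound (up to 57.5 uM final), then substrate plus GAPDH/TPI/NAD/arsenate coupling system with diaphorase/resazurin was added; resorufin fluorescence (525/598 nm) was read after 20 min.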
RE007 growth inh = qHTS Assay for Inhibitors of the HIV-1 protein Vpr; S. pombe RE007 Vpr strain, BacTiter-Glo ATP luminescence, 24 h; Potency, µM (series often up to 92.2 µM), most hits filed as inhibitors; 0.21% of 360,000 active; AID 651644, 2012; active means well fitted falling curve with a large enough effect; inconclusive means small, poorly fitted or top-dose-only effect; inactive means no such curve, though single readings can be large or run the other way; further: nearly all actives have a fitted effect of over 50% in size
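Fission yeast RE007 carrying one integrated HIV-1 vpr copy, seeded at OD 0.01 in PMG+AL medium with 23 nL pinned compound. Grown 24 h at 30 degrees; viability read by BacTiter-Glo luminescence after 5 min.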
Each line names hits and unclear results; the compound was inactive in the other large screens. Unless noted, the call rests on the fitted dose curve; in most records, active means well fitted curve in the direction sought with a large enough effect; inconclusive means small, poorly fitted or top-dose-only effect, or another doubt; inactive means no such curve, though single readings can be large; an effect the other way counts as inactive or inconclusive.

CC(=O)N1CCc2cc(S(=O)(=O)CCC(=O)N(C)Cc3ccco3)ccc21	none
CCc1ccc2oc(-c3cc(N)ccc3Cl)nc2c1	RE007 growth inh 16µM
COC(=O)/C=C1\SC(=Nc2ccc(OC)cc2)NC1=O	none
C=CCc1ccc(OCCn2cncn2)c(OC)c1	none
O=C(c1ccc2c3n(nc2c1)-c1ccccc1CO3)N1CCCCC1	LmPK inh 6.3µM, TbPYK inhibitor inconclusive, RE007 growth inh inconclusive
CNS(=O)(=O)c1ccc2c3c(cccc13)C(=O)N2	none
O=C(c1ccc2c3n(nc2c1)-c1ccc(Cl)cc1CO3)N1CCOCC1	LmPK inh 16µM
Cc1cc(C)c2c(=O)n(CC(=O)Nc3ccc(Br)c(C)c3)sc2n1	TbPYK inhibitor 8.9µM, RE007 growth inh inconclusive
CC1(C2CC2)NC(=O)N(CC(=O)NCC(=O)Nc2ccc(F)c(F)c2F)C1=O (stereo unspecified)	none (no result: LmPK inh, Giardia FBPA inh)
COc1cc(/C=C2\CCC(C3CCCC3)C2=O)ccc1OC(C)C (stereo unspecified)	none
Cc1cc(C)c2c(=O)n(CC(=O)Nc3cccc(Cl)c3C)sc2n1	LmPK inh inconclusive, TbPYK inhibitor inconclusive, RE007 growth inh inconclusive
O=C1Nc2ccc(NS(=O)(=O)c3cccs3)c3cccc1c23	Giardia FBPA inh 8.9µM
Cn1cccc1C(=O)C(=O)Nc1ccccc1	LmPK inh 16µM, TbPYK inhibitor inconclusive, RE007 growth inh inconclusive
CNc1ccccc(C(=O)/C=C/c2ccccc2OC)c1=O	Giardia FBPA inh 11µM
N#Cc1c2n(c3c(=S)nc[nH]c13)CCCCC2	LmPK inh 22µM, TbPYK inhibitor inconclusive, Giardia FBPA inh inconclusive
CCOC(=O)Cc1csc(NC(=O)c2ccc(OC)c(OC)c2)n1	none
COC(=O)C1=C(C)NC(=O)/C1=C\c1cc(C)n(-c2ccc(F)cc2)c1C	Giardia FBPA inh inconclusive
CC(=O)N[C@@H]1C(O[C@H]2O[C@H](C(=O)O)C(O)[C@H](O)[C@H]2O)[C@H](O)[C@@H](CO)O[C@H]1O[C@@H]1C(C(=O)O)O[C@@H](O[C@H]2[C@H](O)[C@@H](CO)OC(O)[C@@H]2NC(C)=O)[C@H](O)[C@H]1O (stereo partly specified)	none (no result: LmPK inh, Giardia FBPA inh, RE007 growth inh)
O=C(c1ccc2c3n(nc2c1)-c1ccccc1CO3)N1CCOCC1	LmPK inh 14µM, TbPYK inhibitor 18µM, RE007 growth inh inconclusive
CC(=O)Nc1nonc1NC(C)=O	none
COc1cccc(NC(=O)/C=C/c2ccco2)c1	LmPK inh 16µM, RE007 growth inh inconclusive
Cc1c(Cl)cccc1N=Cc1ccc([N+](=O)[O-])s1	RE007 growth inh 16µM
Cc1ccc(C)c(NC(=O)CSc2n[nH]c(-c3ccncc3)n2)c1	none
CCc1ccc2oc(-c3cc(N)ccc3O)nc2c1	LmPK inh inconclusive, RE007 growth inh inconclusive
Cc1cc(C)c2c(=O)n(CC(=O)NC3CCCC3)sc2n1	TbPYK inhibitor 10µM
O=C(O)c1cc(O)c2c(c1)[C@H]([C@H]1c3cc(C(=O)O)cc(O)c3C(=O)c3c(O[C@@H]4OC(CO)C(O)C(O)C4O)cccc31)c1cccc(O[C@@H]3OC(CO)C(O)C(O)C3O)c1C2=O (stereo partly specified)	Giardia FBPA inh 18µM (no result: LmPK inh, RE007 growth inh)
c1ccc(-c2nnc(-c3ccccn3)nn2)nc1	none (no result: LmPK inh, Giardia FBPA inh)
CCOC(=O)Cc1csc(NC(=S)NC(=O)c2ccccc2C)n1	Giardia FBPA inh inconclusive
N#CC1=C(N)C(C#N)(C#N)C(c2cccnc2)C2CCCC=C12 (stereo unspecified)	Giardia FBPA inh 4.5µM (no result: TbPYK inhibitor, RE007 growth inh)
CC(C)=CCC/C(C)=C/CO/N=C1/C[C@@H](O)[C@@H](O)[C@@H]2[C@@H]3C(=O)N(C4CCCCC4)C(=O)[C@H]3CC[C@@H]12	none (no result: LmPK inh, TbPYK inhibitor, RE007 growth inh)
CCN(CCO)C1CC(=O)N(c2ccccc2C)C1=O (stereo unspecified)	RE007 growth inh 22µM
C[C@@H](CO)NC(=O)c1ccc2c3n(nc2c1)-c1ccccc1CO3	LmPK inh 14µM, TbPYK inhibitor inconclusive
O=C(/C=C/c1ccco1)Nc1ccccn1	LmPK inh 14µM

Compound activity from PubChem BioAssay.
